Results filed as inconclusive are left out. A number with no mark means an inactive call. Calls of active or inactive are those of the source. The call rests on the fitted dose curve; in most records, active means well fitted cell-killing curve with a large enough effect; inconclusive means small, poorly fitted or top-dose-only effect; inactive means flat fitted curve, though single readings scatter.
Experiment: qHTS of pediatric cancer cell lines to identify multiple opportunities for drug repurposing: Primary screen for RD cells (AID 1347104); further: nearly all actives have a fitted effect of over 55% in size
Details: RD rhabdomyosarcoma viability, CellTiter-Glo luminescence, 48 h; series mostly up to 46 µM; activity change, negative = cytotoxic: at the top concentration
Excerpt: Drug repurposing or repositioning has been offered as a strategy for drug development in oncology programs. This approach has special potential for childhood cancers and other rare or orphan diseases, where the expected return on new drug development has been a disincentive to pharmaceuticals. […] In this project we exploit the poly-pharmacology of drugs to discover new indications via phenotypic screening of a panel of 19 well-characterized cell lines derived from solid tumors seen in children and adolescents. The goal is to identify approved drugs with previously unrecognized anticancer properties that has the potential to reveal new mechanisms and biological processes involved in carcinogenesis or drug resistance. We employed a titration-based paradigm (quantitative high-throughput screening or qHTS), where all compounds were tested at multiple concentrations for their effect on cell viability. Concentration-response curves (CRCs) were derived directly from the primary screen, and both potency and efficacy values were used to identify compounds with robust bioactivity profiles. We screened the NIH Chemical Genomics Center (NCGC) Pharmaceutical Collection (NPC) and Mechanism Interrogation Plate (MIPE) small molecule collections of approved and investigational compounds against these cell lines; and measured metabolically active cells after 48 hours of compound treatment as a proxy for cell viability. […] Assay Submitter: Nathalia J. Martinez, National Center for Advancing Translational Sciences, National Institutes of Health, Rockville, MD, USA; email: natalia.martinez@nih.gov Shen, M et al. Quantitative high-throughput phenotypic screening of pediatric cancer cell lines identifies multiple opportunities for drug repurposing. Oncotarget 2017 Dec 19;9(4):4758-4772. PMID 29435139.
The cells were obtained from University of North Carolina (UNC), Pediatric Preclinical Testing Program (PPT), and Coriell Institute (CI). qHTS cell viability assay: Cells were assayed in growth media at a density of 500-1,000 cells/well. Five microliters of cells were dispensed into 1,536-well, white, solid-bottom, TC-treated plates (Greiner Bio One) using a multidrop dispenser and incubated at 37 degrees C, 5% CO2, under a humidified atmosphere for 5 hours. Twenty-three nanoliters of compounds and controls (neutral control DMSO or positive control bortezomib at final concentration of 2.3 µM) were subsequently transferred by Kalypsys pintool. For primary screens, the MIPE collection was tested at 11-point dilutions (final concentrations range from 0.78 nM to 46 µM) and the NPC collection at 8-point dilutions (final concentrations range from 0.59 nM to 46 µM). Compounds tested in follow-up screens were assayed at 11-point dilutions. Cells were incubated for 48 hours, followed by addition of 3 µL of CellTiter-Glo (Promega). After a 15 min incubation at room temperature, samples were analyzed for luminescence intensity using a ViewLux High-throughput CCD imager equipped with clear filters.
Potency means the concentration at half of the fitted maximal effect.

| SMILES | Potency | activity change, negative = cytotoxic |
| --- | --- | --- |
| CN(C)CCCN=c1c2ccccc2n(C)c2[nH]c(=O)n(C)c(=O)c12 | 13.2 µM (active) | – |
| CC=C1NC(=O)[C@H]2CSSCCC=C[C@H](CC(=O)N[C@H](C(C)C)C(=O)N2)OC(=O)[C@H](C(C)C)NC1=O | 0.0148 µM (active) | – |
| O=C(c1ccc(Nc2nccc(-c3cc4ccccc4s3)n2)cc1)N1CCC(N2CCCC2)CC1 | 10.5 µM (active) | – |
| CC[C@H]1CN2CCc3cc(OC)c(OC)cc3[C@H]2C[C@@H]1C[C@@H]1NCCc2cc(OC)c(OC)cc21 | 0.469 µM (active) | – |
| CN1c2cc(O)c(N=NC(N)=O)cc2CC1S(=O)(=O)O (stereo not given) | – | -8.13% |
| CC1=C(CO)C(=O)O[C@@H]([C@@H](C)[C@H]2CC[C@H]3[C@@H]4C[C@H]5O[C@]56[C@@H](O)C=CC(=O)[C@]6(C)[C@@H]4CC[C@]23C)C1 | 0.418 µM (active) | – |
| C=CC(=O)Nc1cccc(Oc2nc(Nc3ccc(N4CCN(C)CC4)cc3)ncc2Cl)c1 | 20.9 µM (active) | – |
| Cc1c(CN2CCN(S(C)(=O)=O)CC2)sc2c(N3CCOCC3)nc(-c3cnc(N)nc3)nc12 | 0.132 µM (active) | – |
| COc1cc2c(Oc3ccc(-c4cnc(Nc5ccc(F)cc5)n(C)c4=O)cc3F)ccnc2cc1OCCCN1CCOCC1 | 9.35 µM (active) | – |
| CN1CCN(c2ccc3nc(-c4c(N)c5c(F)cccc5[nH]c4=O)[nH]c3c2)CC1 | 18.7 µM (active) | – |
| O=C(NCCCNc1nc(Nc2cccc(NC(=O)N3CCCC3)c2)ncc1I)c1cccs1 | 16.6 µM (active) | – |
| NC(=O)c1c(OCc2c(F)cc(Br)cc2F)nsc1NC(=O)NCCCCN1CCCC1 | 18.7 µM (active) | – |
| O=C(O)C1(Cc2cccc(Nc3nccs3)n2)CCC(Oc2cccc(Cl)c2F)CC1 (stereo not given) | – | -11.7% |
| Nc1cccc(-c2cc3c(Oc4cccc(O)c4)ncnc3[nH]2)c1 | 9.35 µM (active) | – |
| NC1(Cc2ccc(Cl)cc2)CCN(c2ncnc3[nH]ccc23)CC1 | 11.8 µM (active) | – |
| Cc1[nH]nc2ccc(-c3cncc(OC[C@@H](N)Cc4ccccc4)c3)cc12 | 3.32 µM (active) | – |
| Cc1cn2c(-c3cn[nH]c3)cnc2c(Nc2ccc(C(=O)N3CCNCC3)cc2F)n1 | 16.6 µM (active) | – |
| CC(C)(C)NC(=O)[C@H]1CN(Cc2cccnc2)CCN1C[C@@H](O)C[C@@H](Cc1ccccc1)C(=O)N[C@H]1c2ccccc2C[C@H]1O | 1.48 µM (active) | – |
| CC(C)c1cnn2c(NCc3ccccc3)cc(N[C@@H](CO)[C@H](O)CO)nc12 | 0.372 µM (active) | – |
| Cn1c2cc(S(C)=O)sc2c2cnn(Cc3cccc(N)c3)c(=O)c21 (stereo not given) | – | -2.92% |

| SMILES | Potency | activity change, negative = cytotoxic |
| --- | --- | --- |
| CCc1c2c(nc3ccc(O)cc13)-c1cc3c(c(=O)n1C2)COC(=O)[C@]3(O)CC | 0.372 µM (active) | – |
| CC(C)c1nn(-c2c(Cl)cccc2Cl)c2nc(Cc3ccc(OCCO)cc3)[nH]c(=O)c12 | 0.132 µM (active) | – |
| OCCCNc1cc(-c2ccnc(Nc3cccc(Cl)c3)n2)ccn1 | 0.235 µM (active) | – |
| COc1cc2c(NC3CCN(C(C)C)CC3)nc(C3CCCCC3)nc2cc1OCCCN1CCCC1 | 11.8 µM (active) | – |
| CC(C)c1cc(C(=O)N2Cc3ccc(CN4CCN(C)CC4)cc3C2)c(O)cc1O | 0.209 µM (active) | – |
| CC(=O)Nc1nc(C)c(-c2ccc(Cl)c(S(=O)(=O)NCCO)c2)s1 | 4.18 µM (active) | – |
| CC(C)(C)c1cnc(CSc2cnc(NC(=O)C3CCNCC3)s2)o1 | 0.264 µM (active) | – |
| Cc1ccc(C(=O)Nc2ccc(CN3CCN(C)CC3)c(C(F)(F)F)c2)cc1C#Cc1cnc2cccnn12 | 3.32 µM (active) | – |
| CS(=O)(=O)c1ccc(-c2cnc(N)c(C(=O)Nc3ccccc3)n2)cc1 | – | 1.45% |
| Cc1cc(N2CCOCC2)cc2[nH]c(-c3c(NC[C@@H](O)c4cccc(Cl)c4)cc[nH]c3=O)nc12 | 0.59 µM (active) | – |
| COC(=O)C[C@](O)(CCCC(C)(C)O)C(=O)O[C@@H]1C(OC)=C[C@]23CCCN2CCc2cc4c(cc2[C@H]13)OCO4 | – | 6.8% |
| Nc1ccn([C@@H]2CS[C@H](CO)O2)c(=O)n1 | – | 9.81% [at 92.7 µM] |
| CC1(C)CC(=O)c2c(C(F)(F)F)nn(-c3ccc(C(N)=O)c(NC4CCC(OC(=O)CN)CC4)c3)c2C1 (stereo not given) | 0.187 µM (active) | – |
| CC(C)[C@H](C(=O)Nc1ccc(C(=O)NO)cc1)c1ccccc1 | 2.64 µM (active) | – |
| O=C(CCCCCCNC(=O)c1cnc(N(c2ccccc2)c2ccccc2)nc1)NO | 13.2 µM (active) | – |
| COc1cccc2nc(-c3cccs3)nc(NN3C(=O)C=C(C)C3=O)c12 | 5.26 µM (active) | – |
| CC[C@@]1(O)C(=O)OCc2c1cc1n(c2=O)Cc2cc3cc(O)ccc3nc2-1 | 1.32 µM (active) | – |
| CC1(C)OC2=C(C(=O)c3ccccc3C2=O)[C@H](NCc2ccccc2)[C@H]1O | 10.5 µM (active) | – |
| CC(=O)SC[C@@H](C)C(=O)N1CCC[C@H]1C(=O)N[C@@H](Cc1ccccc1)C(=O)O | – | 13.5% |
| COc1ccc(-c2cc3c(C)nc(N)nc3n(C3CCC(OCCO)CC3)c2=O)cn1 (stereo not given) | 0.187 µM (active) | – |
